Source: PubChem (National Center for Advancing Translational Sciences (NCATS))
SmPrx2 inh – blocks S. mansoni peroxiredoxin 2 enzymatic activity. AID 448. S. mansoni Prx2 activity coupled to TGR/GSH (TGR is thioredoxin glutathione reductase), NADPH fluorescence loss, qHTS. actives 0.07% (n = 65,000). Potency, µM
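qHTS, coupled TGR/Prx2 format; 15 min compound preincubation at RT; reaction started with H2O2 (2.5 mM aliquot); kinetic NADPH fluorescence decrease, ex 365/em 450 nm.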
Anthrax LT inh – inhibitors of anthrax lethal toxin internalization | Cells, anthrax lethal toxin internalization, FRET ratio (460/530) | Potency, µM (highest dose often 40 µM), actives largely listed as inhibitors | actives 0.67% (n = 70,000); further: nearly all actives have a fitted effect of over 50% in size
AmpC inh det – inhibitors of E. coli AmpC beta-lactamase with detergent. actives 0.09% (n = 71,000). Potency, µM (top dose mostly 28.7 µM). AID 584. P00811. purified AmpC, nitrocefin hydrolysis with detergent; active means well fitted curve in the direction sought with a large enough effect; inconclusive means small, poorly fitted or top-dose-only effect
Target sequence (P00811 whole entry, looked up): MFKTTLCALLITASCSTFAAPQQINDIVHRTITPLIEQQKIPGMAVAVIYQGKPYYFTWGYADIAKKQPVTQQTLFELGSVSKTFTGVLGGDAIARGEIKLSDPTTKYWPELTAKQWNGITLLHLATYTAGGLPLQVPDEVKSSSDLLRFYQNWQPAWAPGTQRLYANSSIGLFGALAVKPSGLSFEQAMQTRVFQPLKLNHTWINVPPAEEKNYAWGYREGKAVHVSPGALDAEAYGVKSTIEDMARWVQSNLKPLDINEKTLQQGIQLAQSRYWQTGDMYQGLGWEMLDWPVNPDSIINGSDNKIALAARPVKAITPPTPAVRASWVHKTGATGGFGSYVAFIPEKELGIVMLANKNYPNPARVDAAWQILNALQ
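E. coli AmpC (5.3 nM) in 20 mM phosphate pH 7.0 with 0.01% Triton X-100, preincubated 15 min RT with compound; nitrocefin (2 uL of 800 uM stock) hydrolysis followed by 480 nm absorbance every 20 s over 4 min.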
AmpC inh no det – blocks E. coli AmpC beta-lactamase in absence of detergent. P00811. Potency, µM (highest dose often 28.7 µM). AmpC nitrocefin hydrolysis, absorbance 480 nm, no detergent. actives 1.8% (n = 71,000). AID 585
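Enzyme, pH 7.0 phosphate. Compound titrations were pre-incubated with AmpC for 15 min at room temperature before nitrocefin (stock 800 uM) addition; product formation was recorded at 480 nm every 20 s for 4 min.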
Hits are given with their value; – = inactive; ? = inconclusive; · = no result given; [ ] = remark or other dose. This is a sample that favours compounds with a hit; in the whole collection about 2.6% have one here. Unless noted, the call rests on the fitted dose curve.

SMILES	SmPrx2 inh	Anthrax LT inh	AmpC inh det	AmpC inh no det
O=Cc1ccc(C(=O)O)cc1	·	–	–	–
CC(C)(C)c1cc(O)c(C(C)(C)C)cc1O	–	?	–	–
CCN(CC)c1ccc(NC(=O)CSc2nc3ccccc3c(=O)[nH]2)cc1	–	–	–	10µM[single pt active]
CN(CC(=O)Nc1ccc(C#N)cc1)Cc1ccc(Cl)cc1	–	–	–	–
N#Cc1c(N2CCCC2)nc(N)c2c(N)nc(N3CCCC3)cc12	–	–	–	–
CCCCC[C@@H](O)[C@@H]1C(=O)O[C@@H](C)[C@@H](O)\C=C/C=C\C=C/C=C\C=C(\C)[C@H](O)C[C@H](O)C[C@H](O)C[C@H](O)C[C@H](O)C[C@H](O)C[C@@H]1O	–	–[8 µM]	–[5.75 µM]	–[5.75 µM]
NC(=O)SCC(=O)Nc1cccc(Cl)c1	·	–	–	7.9µM
CNC(=O)C1(C)C=CCN1C(=O)OC (centres undefined)	·	–	–	–
COc1ccc(C2CC(c3ccccc3C)n3nc(N)nc3N2)cc1 (centres undefined)	–	–	–	4µM[single pt active]
COc1ccc(NC(=O)NCCN2CCc3ccccc3C2)cc1	–	–	–	–
CC(C)OC(=O)c1nnc(Cc2ccc(F)cc2)o1	–	–	–	–
C[C@@H](C(=O)O)c1ccc(N2Cc3ccccc3C2=O)cc1	–	–[3.58 µM]	–	–
CCN(CCNC(=O)C1CCCN(S(=O)(=O)c2cnc[nH]2)C1)c1ccccc1 (centres undefined)	–	–	–	4µM[single pt active]
CCOC(=S)SCC(=O)O	–	–[8 µM]	–[5.75 µM]	–[5.75 µM]
COC(=O)[C@H](Cc1ccccc1)NC(=O)[C@H]1C[C@@H]1[C@H](NC(=O)OCc1ccccc1)c1ccccc1	·	?	–	–
Cc1ccccc1-c1noc(-c2ccc(O)cc2)n1	·	10µM	–	–
Cc1nn(-c2ccccn2)c(C)c1Oc1ccccc1O	–	–	–	–
CC[C@H](CO)NC(=O)[C@@H]1C=C2c3cccc4c3c(cn4C)C[C@@H]2N(C)C1	–	–	–	–
COc1ccc(CNC(=O)C(c2cccs2)N(C(=O)c2csnn2)C2CC2)cc1 (centres undefined)	–	7.9µM	–	–
O=C(Cn1ncc2c(=O)oc3ccccc3c21)N1CCc2ccccc2C1	–	–	–	4µM[single pt active]
O=C(Cn1ncc2c(=O)oc3ccccc3c21)N1CCC(N2CCCCC2)CC1	–	–	–	3.2µM[single pt active]
COc1ccc(N2CCN(C(=O)c3cc4c(-c5ccc(Cl)cc5)nn(C)c4s3)CC2)cc1	–	?	–	4µM[single pt active]
Cc1c(C)n(C)c2ccc(C(=O)NCc3cccs3)cc12	–	?	–	4µM[single pt active]
COc1ccc(Br)cc1C1CC(=O)N2CN(C)CSC2=C1C#N (centres undefined)	–	–	–	4µM[single pt active]
Cc1ccc(-c2csc(NC(=O)c3ccno3)n2)cc1	–	–	–	7.9µM
SMILES	SmPrx2 inh	Anthrax LT inh	AmpC inh det	AmpC inh no det
CN(C)c1ncc2ncc(=O)n(CCc3ccccc3)c2n1	–	–	–	–
COc1ccc(NC(=O)Nc2c(C)n(C)n(-c3ccccc3)c2=O)cc1	–	–	–	4µM[single pt active]
CC1(C(=O)NCCCNc2ncc(C(F)(F)F)cc2Cl)C=CC2(CCCCC2)N1C(=O)c1ccccc1 (centres undefined)	·	25µM	–	–
Cc1cc(N=Cc2c(O)n(-c3ccc4c(c3)OCO4)c(=O)c3ccccc23)ccn1	–	7.9µM	–	–
N#Cc1c(N)nc(N2CCCC2)c(C#N)c1-c1ccc(Cl)cc1	–	1µM	–	–
O=C(Nc1ccccc1)C1=C(O)CC(c2ccoc2)CC1=Nc1ccccc1 (centres undefined)	·	?	–	–
CCN1C(C)=C(C(=O)OC)C(c2ccccc2)N2C(=O)[C@](O)(C(=O)OC)C(c3ccccc3)C(C(=O)c3ccccc3)=C12 (some centres undefined)	·	–[8 µM]	·	·
N#Cc1sc2nc3c(c(-c4ccco4)c2c1N)CCCC3	–	–	–	13µM[single pt active]
CC(=O)NCCNc1nc(-c2cccc(NS(C)(=O)=O)c2)nc2ccccc12	–	–	–	–
CCNc1ncc2nc(-c3cccs3)c(=O)n(Cc3ccc(F)cc3)c2n1	–	?	–	–
CCc1nc2ccccc2c(C(=O)OCC(=O)Nc2ccc(S(=O)(=O)N3CCOCC3)cc2)c1C	–	13µM	–	–
O=C(CCN1C(=O)C2C3C=CC(C3)C2C1=O)NCCN1CCCc2ccccc21 (centres undefined)	–	–	–	–
